# PubChem BioAssay (NCATS)
# Results filed as inconclusive are left out. Where a call stands in place of a potency, no number is given. Active and inactive are the calls of the source. Unless noted, calls come from the whole dose curve; as a rule, active = well fitted curve in the direction sought with a large enough effect; inconclusive = small, poorly fitted or top-dose-only effect, or another doubt; inactive = no such curve, though single readings can be large; an effect the other way counts as inactive or inconclusive.
# How the values were obtained:
# Furin (Homo sapiens) = Furin (Homo sapiens) (UniProt P09958); assay: Furin counterscreen qHTS for Zika virus inhibitors (AID 1347149); note: nearly all actives have a fitted effect of over 70% in size; note: potency is the fitted concentration of half-maximal effect;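 for activity change, negative = inhibition: purified recombinant full-length human furin enzyme at 5 nM; fluorescence gain from furin cutting a BOC-RVRR-AMC peptide substrate over 15 min; top concentration of the series differs between compounds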
# Method in brief: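 Counterscreen measures cleavage of 2 microM BOC-RVRR-AMC, below its ~15 microM Km, by 5 nM full-length human furin at pH 7.0 after a 15-min compound preincubation. Inhibition derives from the 15-min fluorescence increase at 37C.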
# [1] = tested on: Zika virus NS2B-NS3 protease (linked construct); assay: Confirmatory screen NINDS AMC qHTS for Zika virus inhibitors (AID 1347152); note: nearly all actives have a fitted effect of over 70% in size; note: potency is the fitted concentration of half-maximal effect;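 for activity change, negative = inhibition: AMC fluorescence gain from cleaved Bz-Nle-KRR-AMC substrate over 15 min; top concentration of the series differs between compounds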
# Method in brief: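 Enzyme (1 nM, linked construct) was preincubated with compound for 15 minutes at room temperature in 10 mM Tris-HCl pH 8.0 with 0.01% Tween 20. Bz-Nle-Lys-Arg-Arg-AMC was then added to 10 microM, and AMC fluorescence was recorded immediately and after 15 minutes.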
# [2] = tested on: Zika virus NS2B-NS3 protease (unlinked complex); assay: Confirmatory screen GU AMC qHTS for Zika virus inhibitors (AID 1347153); note: nearly all actives have a fitted effect of over 70% in size;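 for potency: enzyme at 25 nM with substrate at 10 µM below its Km of 18.3 µM; potency is the fitted concentration of half-maximal effect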
# Method in brief: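 Noncovalent NS2B hydrophilic domain/NS3 protease complex (25 nM) in 10 mM Tris-HCl pH 8.0, 0.01% Tween 20 was preincubated 15 min at room temperature with compounds. Then 10 µM AMC substrate (Km 18.3 µM) was added; fluorescence was read over 15 min and fitted to a 4-parameter Hill equation.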
# [3] = tested on: Zika virus NS2B-NS3 protease (linked construct); assay: 384 well plate NINDS Rhodamine confirmatory qHTS for Zika virus inhibitors (AID 1347164);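 note: fluorescence from protease cleavage of Ac-LKRR-rhodamine 110 substrate; potency is the fitted concentration of half-maximal effect; nearly all actives have a fitted effect of over 65% in size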
# Method in brief: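 Enzyme (final 5/30/60 nM) + cpd (DMSO), ~15 min; add Ac-LKRR-Rd 10 microM final; 25 min RT, dark; FI ex 485/em 538; normalized to no-enzyme, no-inhibitor ctrls; aprotinin intraplate ctrl.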
# [4] = biological target: Cytochrome P450 3A4 (Homo sapiens) (UniProt P08684); assay: qHTS Assay for Inhibitors and Substrates of Cytochrome P450 3A4 (AID 884); note: nearly all actives have a fitted effect of over 50% in size
# Method in brief: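 Luminescent readout of luciferin produced by CYP3A4 (20 nM) dealkylation of Luciferin-PPXE, 25 uM (its KM). NADPH-driven reaction ran 60 min at RT after 10 min compound preincubation; data scaled to 57 uM ketoconazole as 100% inhibition.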
# [5] = Confirmation and Secondary Assay for Modulators of Hemoglobin Beta Chain Splicing at IVS2 654 locus (AID 910);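 note: HeLa cells stably carrying EGFP split by mutant beta-globin IVS2-654 intron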
# Method in brief: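 HeLa cells stably expressing EGFP interrupted by β-globin IVS2-654 intron, seeded overnight in Opti-MEM/2% FCS, then treated 2 days at 37 °C. Restored splicing read as total peak GFP intensity per well by laser scanning cytometry (488 nm excitation, 500–520 nm emission); 500 nM antisense PNA as control.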
# [6] = Confirmation and Secondary Assay for Modulators of Hemoglobin Beta Chain Splicing at IVS2 705 locus (AID 930);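 note: HeLa cells stably expressing the EGFP-705 splicing reporter; GFP fluorescence per well restored by corrected splicing of the IVS2-705 intron in EGFP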
# Method in brief: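 HeLa cells stably carrying EGFP interrupted by mutant beta-globin intron 2 (IVS2-705) treated 2 days at 37C with compound; 500 nM antisense PNA as control. Correct splicing read as total peak GFP intensity per well by laser-scanning cytometry.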
# [7] = qHTS Assay for Lipid Storage Modulators (AID 1519; calls by dose curve); settings: Drosophila S3 cells, BODIPY lipid droplet/cell ratio, laser cytometry, cells loaded with oleic acid
# Method in brief: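 Cells seeded at 5,000 per well were treated with compounds over a concentration series and loaded with oleic acid (400 uM, as added). Lipid droplet fluorescence (488 nm excitation, 500-530 nm channel) was read by laser-scanning cytometry and normalized to 20 uM Triacsin C.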
# [8] = biological target: Ubiquitin carboxyl-terminal hydrolase 1 (Homo sapiens) (UniProt O94782); assay: Inhibitors of USP1/UAF1: Pilot qHTS (AID 504865);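 note: rhodamine fluorescence freed from ubiquitin-rhodamine substrate followed over time; top concentration of the series differs between compounds; nearly all actives have a fitted effect of over 35% in size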
# Method in brief: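 In 50mM HEPES pH 7.8 containing 0.5mM EDTA, 1mM TCEP, 0.1 mg/ml BSA and 0.01% Tween-20, 1nM USP1/UAF1 is exposed to compound for 15 min, then Ub-Rho (150nM final) is added and fluorescence is read over time.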
# [9] = tested on: Zika virus NS2B-NS3 protease (unlinked); assay: Optimization of GU AMC qHTS for Zika virus inhibitors: Unlinked NS2B-NS3 protease assay (AID 1347151); note: nearly all actives have a fitted effect of over 80% in size
# Method in brief: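 Unlinked protease (25 nM final); buffer 10 mM Tris-HCl pH 8.0 + 0.01% Tween 20; AMC substrate; 15 min RT, dark; Δfluorescence normalized to no-inhibitor/no-enzyme controls; 4-parameter Hill fit.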
# [10] = Vero cells viability qHTS for Zika virus inhibitors (AID 1347167)
# Method in brief: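 qHTS titration; 24-48 h compound exposure, 37 degrees C/5% CO2; DMEM, 4% FBS; CellTiter Glo ATP luminescence.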
# [11] = Tertiary RLuc qRT-PCR qHTS assay for Zika virus inhibitors (AID 1347169); note: potency is the fitted concentration of half-maximal effect; nearly all actives have a fitted effect of over 55% in size
# Method in brief: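 Vero, 1,000 cells/well, o/n 37 C; cpd pinned in DMSO; ZIKV-RLuc Cambodian, MOI 1-2, 48-72 h 37 C; live-cell RLuc substrate, lum read at 1-1.5 h.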
# [12] = tested on: Zika virus NS2B-NS3 protease; assay: Primary screen GU AMC qHTS for Zika virus inhibitors (AID 1347154); note: nearly all actives have a fitted effect of over 70% in size
# Method in brief: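 Unlinked Zika NS2B hydrophilic domain–NS3 protease complex at 25 nM in 10 mM Tris-HCl pH 8.0, 0.01% Tween 20, with an AMC peptide substrate. Fluorescence change (340/450 nm) over 15 min at room temperature, normalized to controls, fitted to 4-parameter Hill.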
# [13] = Primary qHTS for small molecule stabilizers of the endoplasmic reticulum resident proteome: Secreted ER Calcium Modulated Protein (SERCaMP) assay (AID 1508630)
# Method in brief: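 The SH-SY5Y reporter protocol was run at 3 concentrations up to 38.3 uM (primary) or 11 concentrations (follow-up): 16 h compound, 100 nM thapsigargin for 4 h, then extracellular luciferase luminescence.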
# Sequence of Furin (Homo sapiens) (P09958 whole entry, looked up): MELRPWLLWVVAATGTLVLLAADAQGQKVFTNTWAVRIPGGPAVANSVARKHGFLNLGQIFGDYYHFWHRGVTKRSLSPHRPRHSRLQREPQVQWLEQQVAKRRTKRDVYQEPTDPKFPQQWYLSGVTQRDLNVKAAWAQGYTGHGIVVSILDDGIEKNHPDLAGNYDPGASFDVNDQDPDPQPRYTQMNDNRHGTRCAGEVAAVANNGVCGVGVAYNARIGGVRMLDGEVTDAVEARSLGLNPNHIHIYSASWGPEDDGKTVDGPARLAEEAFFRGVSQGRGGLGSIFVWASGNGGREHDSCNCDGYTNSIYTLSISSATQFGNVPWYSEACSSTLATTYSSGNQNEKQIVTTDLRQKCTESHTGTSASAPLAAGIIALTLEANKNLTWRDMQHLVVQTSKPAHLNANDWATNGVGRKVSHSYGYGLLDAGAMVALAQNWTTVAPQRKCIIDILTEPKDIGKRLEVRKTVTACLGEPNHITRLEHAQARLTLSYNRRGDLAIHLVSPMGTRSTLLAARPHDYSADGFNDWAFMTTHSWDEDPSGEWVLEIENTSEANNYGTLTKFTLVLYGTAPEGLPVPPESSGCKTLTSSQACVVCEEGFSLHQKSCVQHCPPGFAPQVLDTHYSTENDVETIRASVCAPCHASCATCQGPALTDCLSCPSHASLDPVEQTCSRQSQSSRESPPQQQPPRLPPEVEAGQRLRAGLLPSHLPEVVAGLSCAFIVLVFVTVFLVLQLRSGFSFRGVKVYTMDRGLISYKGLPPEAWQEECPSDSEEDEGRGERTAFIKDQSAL
# Sequence of Ubiquitin carboxyl-terminal hydrolase 1 (Homo sapiens) (O94782 whole entry, looked up): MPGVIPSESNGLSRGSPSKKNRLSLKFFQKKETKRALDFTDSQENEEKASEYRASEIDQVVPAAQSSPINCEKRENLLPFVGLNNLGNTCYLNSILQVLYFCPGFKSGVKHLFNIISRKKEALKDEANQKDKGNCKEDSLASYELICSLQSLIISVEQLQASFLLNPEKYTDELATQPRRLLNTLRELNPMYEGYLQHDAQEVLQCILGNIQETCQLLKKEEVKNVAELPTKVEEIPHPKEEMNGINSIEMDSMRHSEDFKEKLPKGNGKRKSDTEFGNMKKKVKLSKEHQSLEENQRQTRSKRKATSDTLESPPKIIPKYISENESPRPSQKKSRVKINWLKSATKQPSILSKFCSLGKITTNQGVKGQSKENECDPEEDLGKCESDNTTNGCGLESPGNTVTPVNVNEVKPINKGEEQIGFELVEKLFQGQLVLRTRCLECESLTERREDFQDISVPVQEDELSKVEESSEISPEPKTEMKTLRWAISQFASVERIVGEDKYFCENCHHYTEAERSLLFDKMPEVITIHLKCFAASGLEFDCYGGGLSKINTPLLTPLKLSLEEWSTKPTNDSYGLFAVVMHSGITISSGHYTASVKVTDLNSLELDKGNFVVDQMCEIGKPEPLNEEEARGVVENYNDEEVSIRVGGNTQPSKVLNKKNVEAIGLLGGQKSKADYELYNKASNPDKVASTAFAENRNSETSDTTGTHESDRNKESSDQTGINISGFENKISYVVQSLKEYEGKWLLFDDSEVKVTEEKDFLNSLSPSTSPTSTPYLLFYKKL
# Sequence of Cytochrome P450 3A4 (Homo sapiens) (P08684 whole entry, looked up): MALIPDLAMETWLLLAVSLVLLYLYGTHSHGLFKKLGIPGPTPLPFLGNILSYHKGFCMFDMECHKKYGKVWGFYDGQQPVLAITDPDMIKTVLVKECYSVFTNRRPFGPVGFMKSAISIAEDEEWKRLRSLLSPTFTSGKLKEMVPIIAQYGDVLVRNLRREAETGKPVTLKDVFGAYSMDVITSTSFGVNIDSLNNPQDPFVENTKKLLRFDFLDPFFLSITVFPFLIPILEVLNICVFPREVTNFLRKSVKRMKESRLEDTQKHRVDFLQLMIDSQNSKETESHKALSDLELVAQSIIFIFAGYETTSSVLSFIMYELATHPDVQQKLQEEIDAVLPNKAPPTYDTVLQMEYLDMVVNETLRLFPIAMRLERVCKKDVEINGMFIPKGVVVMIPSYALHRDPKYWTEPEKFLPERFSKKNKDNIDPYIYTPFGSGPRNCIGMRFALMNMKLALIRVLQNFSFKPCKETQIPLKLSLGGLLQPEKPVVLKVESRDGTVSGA
smiles,measurement,setting,value
O=C(O)COc1ccc(-c2nccc3c2C(=O)N(Cc2ccccc2)CC(COc2cccc(C(F)(F)F)c2)O3)cc1 (stereo not given),Potency,Furin (Homo sapiens),inactive
same,Potency,[1],55.5 µM (active)
same,Potency,[2],44.1 µM (active)
same,Potency,[3],35.5 µM (active)
CCOc1ccc(C(=O)Nc2cccc(C(=O)OCc3cc(=O)n4nc(C5CC5)sc4n3)c2)cc1,Potency,Furin (Homo sapiens),52.7 µM (active)
CC(C)(C)c1ccc(NC(=O)O[C@@H]2CO[C@H]3[C@@H]2OC[C@@H]3Nc2nccc(-c3ccc(-c4ccccc4)cc3)n2)cc1,Potency,Furin (Homo sapiens),62.2 µM (active)
same,Potency,[1],inactive
same,Potency,[2],inactive
CC1O[C@@H](O[C@@H]2C(O)C[C@H](O[C@@H]3C(O)C[C@@H](OC4CC[C@@]5(C)C6CC(O)[C@@]7(C)C(C8=CC(=O)OC8)CC[C@@]7(O)C6CC[C@@H]5C4)OC3C)OC2C)CC(O)[C@H]1O (stereo not given in full),Potency,[4],inactive
same,outcome,[5],inactive
same,outcome,[6],inactive
same,"activity change, negative = inhibition",[7]; at 57.5 µM (top of the series),7.91% (inactive)
same,max response,[7]; measured here: cell count channel max response,11.2%
same,max response,[7]; measured here: lipid channel max response,22.9%
same,Potency,[8],inactive
same,Potency,Furin (Homo sapiens),inactive
same,Potency,[9],inactive
same,Potency,[10],inactive
same,Potency,[11],1.17 µM (active)
C[C@H]1O[C@@H](O[C@H]2[C@@H](O)C[C@H](O[C@H]3[C@@H](O)C[C@H](O[C@H]4CC[C@]5(C)C6C[C@@H](O)[C@]7(C)[C@@H](C8=CC(=O)OC8)CC[C@]7(O)C6CC[C@@H]5C4)O[C@@H]3C)O[C@@H]2C)C[C@H](O)[C@@H]1O (stereo not given in full),Potency,Furin (Homo sapiens),inactive
same,Potency,[9],inactive
same,Potency,[12],inactive
same,Potency,[10],inactive
same,Potency,[11],0.294 µM (active)
same,Potency,[13],inactive
